Results on 11 compounds are retold here after PubChem BioAssay (EPA / NIEHS).

Results filed as inconclusive are left out. The source made the active and inactive calls. How the source made its calls, unless noted: active means hit-call score of the fitted dose curve at least 0.9, where 1 is the maximum; inconclusive means response in the unintended direction; inactive means score below 0.9.

Assay [1] in a line: TOX21_p53_BLA_p2_viability: Viability Assessment in the Tox21 HCT-116 p53 Agonism Beta-lactamase Assay, Phase 2 (AID 2283591).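 Further: actives lower the ATP signal meaning cytotoxicity.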 In outline: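 HCT-116 p53-bla cells (4000/well) rested 5 h at 37C, then received compounds in DMSO (217-fold dilution) for 16 h at 37C, 5% CO2. After the CCF4 read, CellTiter-Glo was added; ATP luminescence was read after 30 min at room temperature.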

The target in assay [2] is Cellular tumor antigen p53 (Homo sapiens) (UniProt P04637). Briefly: TOX21_p53_BLA_p2_ratio: Tox21 HCT-116 p53 Agonism Beta-lactamase Assay, Ratio, Phase 2 (AID 2283592). In outline:
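HCT116 p53-bla; 4000 cells/well; 5 h pre-incubation; cpd in DMSO, 217-fold dilution; 16 h 37C/5% CO2; CCF4-AM 2 h RT; Ex 405, Em 460/530 ratio; DMSO = baseline; positive fitting direction.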

Assay [3] is described as follows: TOX21_p53_BLA_p3_viability: Viability Assessment in the Tox21 HCT-116 p53 Agonism Beta-lactamase Assay, Phase 3 (AID 2283593).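 Further: cells exposed to compound for 16 h before reading.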 The method in brief:
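HCT-116 cells (4000/well) rested 5 h at 37C, then got DMSO compounds by pin tool (217-fold dilution) for 16 h at 37C, 5% CO2. After the bla read, CellTiter-Glo was added and luminescence read at 30 min, room temperature.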

Assay [4] addresses Cellular tumor antigen p53 (Homo sapiens) (UniProt P04637). Briefly: TOX21_p53_BLA_p3_ratio: Tox21 HCT-116 p53 Agonism Beta-lactamase Assay, Ratio, Phase 3 (AID 2283596). In outline:
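HCT116 p53-bla cells (4000/well) given compound in DMSO (217-fold dilution) after 5 h, incubated 16 h at 37C. CCF4-AM substrate 2 h at room temperature; 460/530 nm emission ratio, gain fitted against DMSO.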

The nature of assay [5]: TOX21_p53_BLA_p4_viability: Viability Assessment in the Tox21 HCT-116 p53 Agonism Beta-lactamase Assay, Phase 4 (AID 2283597).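 Further: hits lower the luminescence signal meaning cytotoxicity.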 In outline:
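Cells plated, 5 h pre-incubation; DMSO compounds pinned (217-fold dilution); 16 h, 37C/5% CO2; CCF4-AM 2 h RT; CellTiter-Glo 30 min RT; luminescence read.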

Assay [6] can be described thus: TOX21_p53_BLA_p5_viability: Viability Assessment in the Tox21 HCT-116 p53 Agonism Beta-lactamase Assay, Phase 5 (AID 2283600). In outline: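 4000 cells/well; 5 h pre-incubation; DMSO compounds pin-transferred, 217-fold dilution; 16 h, 37C/5% CO2; CCF4-AM 2 h RT; CellTiter-Glo 30 min RT; luminescence.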
Assay [7] has as its target Cellular tumor antigen p53 (Homo sapiens) (UniProt P04637). Briefly: TOX21_p53_BLA_p4_ratio: Tox21 HCT-116 p53 Agonism Beta-lactamase Assay, Ratio, Phase 4 (AID 2283601). In outline: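 HCT116 cells carrying an inducible beta-lactamase reporter were plated at 4000 cells/well, rested 5 h, then exposed to compounds in DMSO (217-fold dilution) for 16 h at 37C. CCF4-AM substrate was loaded 2 h at room temperature; 460/530 nm emission ratio scored gain-of-signal versus DMSO.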

Assay [8] shares this target. The experiment in a line: TOX21_p53_BLA_p5_ratio: Tox21 HCT-116 p53 Agonism Beta-lactamase Assay, Ratio, Phase 5 (AID 2283599). In outline: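 HCT-116 cells carrying a p53-inducible beta-lactamase reporter were seeded at 4000 cells/well and dosed after 5 h with compound in DMSO (217-fold dilution). After 16 h at 37C, CCF4-AM substrate was added for 2 h, and the 460/530 nm emission ratio was scored as gain-of-signal versus DMSO.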

The target in another assay is PGR (gene 5241) (UniProt P06401). The experiment in a line: TOX21_PR_BLA_Followup_Antagonist_ratio: Tox21 HEK293 Progesterone Receptor (PR) Antagonism Beta-lactamase Follow-Up Assay, Ratio (AID 2283934). The method in brief:
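HEK293T PR-UAS-bla, 2% CS-FBS; 6 hr plating, then cpd + R5020 (1 nM final), 16 hr 37C/5% CO2. B/G FRET substrate 2 h RT. Ratio ch2/ch1 vs DMSO; CellTiter-Glo viability multiplexed, autofluorescence checked.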

The nature of assay [9]: TOX21_PR_BLA_Followup_Agonist_viability: Viability Assessment in the Tox21 HEK293 Progesterone Receptor (PR) Agonism Beta-lactamase Follow-Up Assay (AID 2283935).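 Further: signal loss means lower viability so actives are cytotoxic.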 In outline: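 HEK293T PR-UAS-bla, 3,000 cells/well, 2% CS-FBS; 6 hr pre-incubation; cpd in DMSO, 16 hr 37C; LiveBLAzer 2 hr RT, then CellTiter-Glo 30 min RT, luminescence. Decrease = lost viability.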
The nature of assay [10]: TOX21_PR_BLA_Followup_Antagonist_viability: Viability Assessment in the Tox21 HEK293 Progesterone Receptor (PR) Antagonism Beta-lactamase Follow-Up Assay (AID 2283936).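 Further: hits lower the luminescence signal meaning cytotoxicity.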 In outline: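 PR-UAS-bla HEK293T cells (3,000/well, 2% charcoal-stripped FBS) given compound plus R5020 agonist, 16 h at 37C. CellTiter-Glo added after bla read, 30 min at room temperature; luminescence loss indicates cytotoxicity.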

A short description of assay [11]: TOX21_PR_LUC_Followup_Antagonist_viability: Viability Assessment in the Tox21 HEK293 Progesterone Receptor (PR) Antagonism Luciferase Follow-Up Assay (AID 2283940). The method in brief: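 Multiplexed viability counter-screen: after 5 days in charcoal-stripped-FBS medium, HEK293-PR-A-luc cells are plated, pinned with DMSO-dissolved compounds for 16 h at 37C, and ATP content is quantified luminescently via CellTiter-Glo.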

The nature of assay [12]: TOX21_PR_LUC_Followup_Agonist_viability: Viability Assessment in the Tox21 HEK293 Progesterone Receptor (PR) Agonism Luciferase Follow-Up Assay (AID 2283941).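 Further: loss of signal means cytotoxicity so actives lower viability.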 The method in brief:
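Cells were kept 5 days in charcoal-stripped serum medium before plating HEK293-PR-A-luc at 3,000 cells/well. After 5 h they received DMSO-dissolved compound and incubated 16 h at 37C. Viability was taken from CellTiter-Glo ATP luminescence.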

The target in assay [13] is Thyroid hormone receptor alpha (Rattus norvegicus) + Thyroid hormone receptor beta (Rattus norvegicus) (UniProt P18113+P63059). The experiment in a line: TOX21_TR_LUC_GH3_Antagonist_Followup: Tox21 GH3 Thyroid Hormone Receptor Antagonism Luciferase Follow-Up Assay (AID 2283942). In outline: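 Rat pituitary GH3 cells with a TRα/TRβ-driven luciferase reporter, 5 h attachment, then 15 concentrations (92 uM to 5nM final) plus 1.0 nM T3 agonist, 24 h at 37C/5% CO2. ONE-Glo luminescence; signal change fitted against DMSO baseline.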

Assay [14] has as its target THRB (gene 7068) (UniProt P10828). Briefly: TOX21_TRB_BLA_Antagonist_Followup_ratio: Tox21 Thyroid Hormone Receptor beta Antagonism Beta-lactamase (BLA) Follow-Up Assay, Ratio (AID 2283958). The method in brief:
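HEK293T TRb-bla (GAL4 DBD + hTRβ LBD), 2% cs-FBS phenol red-free DMEM, 5 h attach; cpds 11-pt triplicate, 18 h 37C; CCF4-AM 2 h RT; 460/530 ratio vs DMSO; CellTiter-Glo viability same wells.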

Assay [15] is described as follows: TOX21_TRB_BLA_Antagonist_Followup_viability: Viability Assessment in the Tox21 Thyroid Hormone Receptor beta Antagonism Beta-lactamase (BLA) Follow-Up Assay (AID 2283961). In outline: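 TRβ-bla HEK293T (human TRβ LBD fused to GAL4 DBD), 3,000 cells/well, 2% charcoal-stripped FBS, phenol red-free medium; 18 h compound exposure, 37C; CellTiter-Glo 30 min RT; luminescence, loss-of-signal readout.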

Assay [16] has as its target THRB (gene 7068) (UniProt P10828). The experiment in a line: TOX21_TRB_COA_Antagonist_Followup_ratio: Tox21 Thyroid Hormone Receptor beta Antagonism through Coactivator Recruitment Follow-Up Assay, Ratio (AID 2283967). The method in brief:
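Cell-free TR-FRET coactivator recruitment with GST-tagged TRβ LBD (5.0 nM) and fluorescein-labeled SRC-2 peptide (200 nM) detected by terbium anti-GST antibody (2 nM). The 520:495 nm emission ratio was normalized to DMSO (0%) and T3 (100%).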

Assay [17] concerns the target Retinoic acid receptor RXR-alpha (Homo sapiens) (UniProt P19793). The experiment in a line: TOX21_TR_RXR_BLA_Antagonist_Followup_ratio: Tox21 Thyroid Hormone Receptor beta Retinoid X Receptor alpha (RXRa) Antagonism Beta-lactamase (BLA) Follow-Up Assay, Ratio (AID 2283972). In outline:
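HEK293T RXRa-bla, 2% charcoal-stripped FBS medium, 16 h compound exposure at 37C, qHTS 11 conc x3. CCF4 FRET ratio ch2/ch1 (460:530), DMSO = baseline, loss-of-signal fit.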

A short description of assay [18]: CCTE_Harrill_HTTr_Viability_MCF7: CCTE's 6-hour Cell Viability Assessment for the High-Throughput Transcriptomics (HTTr) Platform, in MCF-7 cells cultured in DMEM + 10% fetal bovine serum, Harrill Lab (AID 2284010; active means hit-call score of the fitted dose curve at least 0.9, where 1 is the maximum; inactive means score below 0.9). In outline:
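Cells were dosed with chemicals in an eight-point dilution series, imaged 6 hours later for propidium iodide uptake, and the endpoint was analyzed by bidirectional fitting against DMSO as negative control.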

Assay [19] is described as follows: CCTE_Harrill_HTTr_Apoptosis_MCF7: CCTE's 6-hour Apoptosis Assessment for the High-Throughput Transcriptomics (HTTr) Platform, in MCF-7 cells cultured in DMEM + 10% fetal bovine serum, Harrill Lab (AID 2284011; active means hit-call score of the fitted dose curve at least 0.9, where 1 is the maximum; inactive means score below 0.9). In outline:
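MCF-7 (DMEM + 10% FBS), 384-well; 8-pt dilution series, 6 h chemical exposure; caspase-3/7 activation via CellEvent Caspase 3/7 Green, HCI; bidirectional fit vs DMSO.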

A short description of assay [20]: CCTE_Harrill_HTTr_CellCount_MCF7: CCTE's Cell Proliferation Assessment for the High-Throughput Transcriptomics (HTTr) Platform, Harrill Lab (AID 2284012).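 Further: count of Hoechst-stained nuclei per well by high-content imaging in MCF-7 cells; cells exposed to compound for six hours; intended direction is loss of nuclei count meaning fewer cells.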 The method in brief:
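Chemicals in eight-point dilution series are added to MCF-7 cells for six hours, nuclei are stained with Hoechst and imaged, and per-well nuclei counts are fitted in both directions relative to DMSO controls.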

Chain of Cellular tumor antigen p53 (Homo sapiens) (P04637 whole entry, looked up): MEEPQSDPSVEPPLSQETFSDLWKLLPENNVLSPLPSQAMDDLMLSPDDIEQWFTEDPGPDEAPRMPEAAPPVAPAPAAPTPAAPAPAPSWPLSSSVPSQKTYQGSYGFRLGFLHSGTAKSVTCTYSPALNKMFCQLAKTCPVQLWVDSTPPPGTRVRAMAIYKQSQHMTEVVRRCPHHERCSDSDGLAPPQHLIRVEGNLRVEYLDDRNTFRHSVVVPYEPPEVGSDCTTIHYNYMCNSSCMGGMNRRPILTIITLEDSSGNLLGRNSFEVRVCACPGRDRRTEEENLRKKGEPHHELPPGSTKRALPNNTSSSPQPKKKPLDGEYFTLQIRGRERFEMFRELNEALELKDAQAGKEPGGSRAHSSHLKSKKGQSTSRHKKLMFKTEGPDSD
Chain of THRB (gene 7068) (P10828 whole entry, looked up, the tested form may be a part): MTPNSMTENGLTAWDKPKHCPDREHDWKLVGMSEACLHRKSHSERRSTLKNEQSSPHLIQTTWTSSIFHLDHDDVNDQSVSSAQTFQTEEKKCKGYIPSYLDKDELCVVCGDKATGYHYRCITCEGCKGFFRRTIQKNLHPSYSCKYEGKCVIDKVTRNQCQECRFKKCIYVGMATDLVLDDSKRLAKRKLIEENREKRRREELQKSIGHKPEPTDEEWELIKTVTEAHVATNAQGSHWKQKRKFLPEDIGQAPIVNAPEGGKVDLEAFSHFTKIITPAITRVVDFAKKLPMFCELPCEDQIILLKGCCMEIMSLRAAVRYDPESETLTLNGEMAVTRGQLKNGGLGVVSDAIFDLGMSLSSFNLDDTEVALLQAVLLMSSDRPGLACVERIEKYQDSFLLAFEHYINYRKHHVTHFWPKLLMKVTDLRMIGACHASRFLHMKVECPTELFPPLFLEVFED
Chain of Retinoic acid receptor RXR-alpha (Homo sapiens) (P19793 whole entry, looked up): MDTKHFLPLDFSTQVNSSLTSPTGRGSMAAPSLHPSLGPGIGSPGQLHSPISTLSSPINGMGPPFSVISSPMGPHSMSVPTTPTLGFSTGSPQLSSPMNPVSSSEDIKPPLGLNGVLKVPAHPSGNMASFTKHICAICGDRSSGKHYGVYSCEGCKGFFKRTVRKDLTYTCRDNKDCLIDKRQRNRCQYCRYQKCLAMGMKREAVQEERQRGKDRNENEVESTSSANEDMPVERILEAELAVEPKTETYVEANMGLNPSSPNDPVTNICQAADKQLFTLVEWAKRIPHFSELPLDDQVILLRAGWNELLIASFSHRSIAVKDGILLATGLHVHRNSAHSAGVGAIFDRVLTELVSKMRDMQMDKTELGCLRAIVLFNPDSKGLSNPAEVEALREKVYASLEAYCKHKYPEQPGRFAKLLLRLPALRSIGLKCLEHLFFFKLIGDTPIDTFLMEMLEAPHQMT
Chain of PGR (gene 5241) (P06401 whole entry, looked up): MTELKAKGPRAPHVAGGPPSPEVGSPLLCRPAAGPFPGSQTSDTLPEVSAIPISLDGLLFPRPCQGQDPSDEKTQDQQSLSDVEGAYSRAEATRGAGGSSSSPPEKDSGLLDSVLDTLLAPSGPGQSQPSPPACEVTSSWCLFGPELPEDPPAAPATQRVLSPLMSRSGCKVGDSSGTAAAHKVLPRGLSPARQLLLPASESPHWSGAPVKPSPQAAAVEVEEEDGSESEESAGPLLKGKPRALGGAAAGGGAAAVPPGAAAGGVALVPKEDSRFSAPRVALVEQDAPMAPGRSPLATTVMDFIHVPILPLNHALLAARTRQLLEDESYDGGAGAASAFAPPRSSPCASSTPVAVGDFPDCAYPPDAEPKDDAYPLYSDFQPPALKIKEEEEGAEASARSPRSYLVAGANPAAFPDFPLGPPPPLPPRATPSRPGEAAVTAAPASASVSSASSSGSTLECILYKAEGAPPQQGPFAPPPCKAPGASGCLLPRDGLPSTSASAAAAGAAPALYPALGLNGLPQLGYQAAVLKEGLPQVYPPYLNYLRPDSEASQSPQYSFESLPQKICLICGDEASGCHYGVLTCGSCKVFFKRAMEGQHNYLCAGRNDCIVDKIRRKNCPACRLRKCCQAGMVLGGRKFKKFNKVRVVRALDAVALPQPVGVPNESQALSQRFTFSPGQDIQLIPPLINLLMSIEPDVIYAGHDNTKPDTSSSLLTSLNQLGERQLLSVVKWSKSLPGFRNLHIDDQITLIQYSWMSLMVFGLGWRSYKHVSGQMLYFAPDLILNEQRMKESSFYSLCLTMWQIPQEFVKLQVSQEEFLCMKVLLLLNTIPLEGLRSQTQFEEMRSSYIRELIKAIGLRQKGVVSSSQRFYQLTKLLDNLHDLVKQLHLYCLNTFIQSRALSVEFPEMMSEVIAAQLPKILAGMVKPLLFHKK

`CCCCC#N`: the outcome in assay [1], in assay [2], in assay [3], in [4], in assay [5] and in assay [6] was inactive. Moreover, the result in assay [7] was inactive.
As for `ClC(Cl)(Cl)Cl`, the result in assay [1], in assay [2], in assay [3], in assay [4], in [5] and in assay [8] was inactive. For the same compound, in assay [7], the outcome was inactive.
Consider `O=NN1CCNCC1`, for which the outcome in assay [1], in [2], in [3], in assay [4], in assay [5] and in [6] was inactive. The outcome in assay [7] was inactive.
Consider `O=[Se]=O`, for which the AC50 (usually the concentration at which the activity in the assay is half-maximal) in [1] was 16.1 µM (active); in assay [2], 2.8 µM (active); in assay [3], 7.66 µM (active); in assay [4] it was 0.777 µM (active); in [5] it was 21 µM (active); in assay [7], 4.23 µM (active). The result in [8] was inactive.
With `N#CCCSCCC#N`, the compound was classed as inactive in assay [1], in assay [2], in assay [3], in assay [4], in assay [5] and in [8]. Moreover, in assay [7], the outcome was inactive.
Consider `C=CC[C@]1(O)CC[C@H]2[C@@H]3CCC4=CC(=O)CCC4=C3C=C[C@@]21C`, for which the call in [1], in [2], in assay [3], in assay [4], in assay [5] and in [8] was inactive. The result (in [7]; with PGR (gene 5241); in assay [9]; in assay [10]; in assay [11]; in [12]) was inactive. Also, the result (in assay [13]; in the assay with THRB (gene 7068) [14]; in assay [15]; in the assay with THRB (gene 7068) [16]; in [17]) was inactive.
In the case of `CCCCCCCCCCCCN=C(N)N`, the call in assay [1], in assay [2], in [3], in [4], in assay [5] and in assay [8] was inactive. The result in assay [6], in assay [7], in assay [18], in assay [19] and in assay [20] was inactive.
`Oc1c(Cl)c(Cl)cc(Cl)c1Cl`: the result in assay [1], in [3] and in assay [5] was inactive. Further, the AC50 in [2] was 12.2 µM (active); in [4], 13.4 µM (active); in [8], 18.7 µM (active); in assay [7], 22.6 µM (active).
With `COc1cc(N)c(Cl)cc1C(=O)NC1CN2CCC1CC2` (stereo not given), the result in assay [1], in assay [2], in assay [3], in [4], in assay [5] and in assay [7] was inactive.
Consider `O=NN1CCN(N=O)CC1`, for which the compound was called inactive in [1], in assay [2], in assay [3], in assay [4], in assay [5] and in assay [6]. Further, the outcome in [7] was inactive.
As to `C[C@]12CC[C@H](O)C[C@H]1CC[C@@H]1[C@@H]2CC[C@]2(C)[C@@H](c3ccc(=O)oc3)C[C@H]3O[C@]132`, the results for the AC50 in assay [1], in assay [3] and in assay [5] were 0.859 µM (active), 0.978 µM (active) and 1.23 µM (active), respectively. Besides, the outcome in assay [2], in assay [4], in assay [8] and in assay [7] was inactive.
